Screening data: PubChem, National Center for Advancing Translational Sciences (NCATS)
p53ts 32C kill: p53ts cell cytotoxicity, permissive temperature | actives 0.93% (n = 130,000) | H1299-p53A138V at 32C, ATP luminescence viability, 24 h | Potency, µM (doses to about 46.1 µM), for inactives: at the top dose activity change, negative = cytotoxicity, hits mostly cytotoxic;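 further: 0% = DMSO and -100% = full killing by reference compound; nearly all actives have a fitted effect of over 55% in size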
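Cells: H1299 p53ts (A138V), 600/well, pre-incubated 16–30 h at 37C. Cpd up to 46 uM, 24 h, 32C. Readout: ATPlite luminescence, 20 min RT. Normalization: DMSO vs tamoxifen 100 uM. AC50 by Hill equation.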
IkB signaling: inhibitors of IkB signaling in ABC-DLBCL cells. ABC-DLBCL IkBa-CBG/CBR dual luciferase ratio, 4 h; response scale: scaled: untreated 0%, proteasome inhibitor 100%. Potency, µM (doses to about 57.1 µM), for the others: top-dose IkBa stabilization activation. actives 0.04% (n = 110,000); active means well fitted curve in the direction sought with a large enough effect in the signal ratio, not every such curve was filed as active; inconclusive means small, poorly fitted or top-dose-only effect, or a change in a side signal; the % refers to the signal ratio;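 further: the direction sought is a rising ratio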
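Luminescence ratio of IκBα-fused green versus native red beetle luciferase in OCI-Ly3 cells, 4 h post-doxycycline with compound; red signal alone, scaled from basal (0%) to zero light (-100%), flagged nonspecific or cytotoxic effects.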
p53ts 39C kill: kills p53ts cells at the nonpermissive temperature. Potency, µM (series often up to 46.1 µM), without a hit: top-dose activity change, negative = cell killing, usual class: cytotoxic. H1299-p53A138V viability at 39C, ATP luminescence, 24 h. actives 1.5% (n = 130,000); further: on the % scale 0 is the no-effect control and ±100 the full control effect; nearly all actives have a fitted effect of over 55% in size
Peg3 imprint: genomic imprint erasure induction. actives 0.02% (n = 110,000). mouse ES Peg3-LacZ reporter, beta-gal luminescence, 40 h. AID 1948. Potency, µM (doses to about 60.7 µM), for inactives: top-dose activity change, positive = activation, usual class: activators
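Gelatin-coated wells received 300 freshly trypsinized female ES cells with a Peg3LacZ-Neo reporter on the maternal allele, then incubated 40 hours at 37C. BetaGlo was added for 5 minutes at room temperature before a single luminescence read.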
Active calls of the source: *; [ ] = dose if it differs, or a comment. Shown are actives, neighbours in structure and some others; about 1.7% of the full set was active somewhere. Unless noted, the call rests on the fitted dose curve; in most records, active means well fitted curve in the direction sought with a large enough effect; inconclusive means small, poorly fitted or top-dose-only effect, or another doubt; inactive means no such curve, though single readings can be large; an effect the other way counts as inactive or inconclusive. Potency means the concentration at half of the fitted maximal effect.

How did CCc1ccc(CNC(=O)CN2C(=O)C3CCCCN3c3ccc(C(=O)N4CCCC4)cc32)cc1 (stereo unspecified) do in these assays?
p53ts 32C kill: 5%; IkB signaling: inconclusive; p53ts 39C kill: -19%; Peg3 imprint: -6%[10.9 µM]

Results for Cc1ccc(C(=O)Nc2ccccc2C(=O)NC(CC(=O)O)C(=O)O)cc1 (stereo unspecified) ?
p53ts 32C kill: -24%; IkB signaling: inconclusive; p53ts 39C kill: -25%; Peg3 imprint: -31%

How did CCOC(=O)c1c(C)c(C(=O)Nc2ccc3c(c2)OCO3)c(C)n1C do in these assays?
p53ts 32C kill: 4%; IkB signaling: 3%; p53ts 39C kill: 0%; Peg3 imprint: -7%

Results for CCN(CCNC(=O)C1CCN(Cc2nc(-c3cccc(Cl)c3)oc2C)CC1)c1ccccc1 ?
p53ts 32C kill: 13µM*; IkB signaling: inconclusive; p53ts 39C kill: 16µM*; Peg3 imprint: -20%

What do the screens show for `COc1ccccc1-c1nnc(Nc2nc3c(OC)cccc3s2)o1`?
p53ts 32C kill: 4%; IkB signaling: inconclusive; p53ts 39C kill: inconclusive; Peg3 imprint: -58%

How did CC(=O)Nc1cc(C(=O)NCc2ccc(C)cc2)ccc1S(=O)(=O)c1ccc(Cl)cc1 do in these assays?
p53ts 32C kill: 8%; IkB signaling: inconclusive; p53ts 39C kill: -22%; Peg3 imprint: -14%[10.9 µM]

What do the screens show for `Cc1ccc(C(=O)Nc2ccc3c(c2)nc2n3CCSC2)cc1`?
p53ts 32C kill: 7.9µM*; IkB signaling: inconclusive; p53ts 39C kill: inconclusive; Peg3 imprint: -39%

What do the screens show for `Cc1cc(C(=O)Nc2ccc3c(c2)OCCO3)co1`?
p53ts 32C kill: 10µM*; p53ts 39C kill: 16µM*

How did CCOC(=O)c1ccc(NC(=O)CSc2nc3c(c(=O)n2C)SC(C)C3)cc1 (stereo unspecified) do in these assays?
p53ts 32C kill: 7.9µM*; IkB signaling: -1%; p53ts 39C kill: 13µM*; Peg3 imprint: -18%

Results for COCCn1c(=O)c(CCc2ccccc2)nc2cnc(N3CCN(C)CC3)nc21 ?
p53ts 32C kill: -3%; IkB signaling: -3%[11.4 µM]; p53ts 39C kill: 3%

What do the screens show for `O=C(Nc1ccc(NC(=O)C23CC4CC(CC(C4)C2)C3)cn1)c1ccco1`?
p53ts 32C kill: -7%; IkB signaling: 0%; p53ts 39C kill: -17%; Peg3 imprint: -2%

What do the screens show for `C=CC(=O)NC(C)C`?
p53ts 32C kill: -2%[1.84 µM]; IkB signaling: 1%; p53ts 39C kill: 0%; Peg3 imprint: 2%

What do the screens show for `CCOc1ccccc1NC(=O)NCc1noc2ccc(C)cc12`?
p53ts 32C kill: -5%; IkB signaling: inconclusive; p53ts 39C kill: -12%; Peg3 imprint: -14%[10.9 µM]

What do the screens show for `CN(C)c1ccc(-c2nccc(NCc3cccs3)n2)cc1`?
p53ts 32C kill: 7.9µM*; IkB signaling: 13%[11.4 µM]; p53ts 39C kill: 5µM*; Peg3 imprint: -32%

Results for COc1cccc(C(=O)Cn2c(=N)n(C)c3ccccc32)c1 ?
p53ts 32C kill: 3.2µM*; IkB signaling: inconclusive; p53ts 39C kill: 5µM*; Peg3 imprint: -83%

Results for COC(=O)c1cccc(C23CC4(C2)[C@H](CN(CC2CCCCC2)[C@@H]4c2ccccc2)C3c2ccc(C(F)(F)F)cc2)c1 (stereo partly specified) ?
p53ts 32C kill: 15%; p53ts 39C kill: 11%; Peg3 imprint: -14%

How did COc1ccc(-c2nnc(SC(C)C(=O)Nc3ccc4c(c3)OCCO4)o2)cc1 (stereo unspecified) do in these assays?
p53ts 32C kill: 16µM*; IkB signaling: 1%; p53ts 39C kill: 13µM*; Peg3 imprint: -16%

Results for C[C@@]12CCC(=O)C=C1CC[C@@H]1[C@@H]2[C@H](O)C[C@]2(C)[C@@H]1CC[C@]2(O)C(=O)COC(=O)CCC(=O)O ?
p53ts 32C kill: 9%; IkB signaling: 0.13µM*; p53ts 39C kill: 13%

How did COc1ccc(CNC(=O)c2nc(SCc3ccc(C)cc3)ncc2Cl)cc1 do in these assays?
p53ts 32C kill: -6%; IkB signaling: 0%; p53ts 39C kill: -23%; Peg3 imprint: -13%[10.9 µM]

What do the screens show for `COc1ccc(-c2nc(-c3ccc(NC(=O)c4ccc(Br)o4)cc3)no2)cc1OC`?
p53ts 32C kill: inconclusive; IkB signaling: 1%; p53ts 39C kill: 13µM*; Peg3 imprint: -50%

What do the screens show for `Cn1c(CN2CCCCC2)nc2cc(NC(=O)c3cccc(Br)c3)ccc21`?
p53ts 32C kill: -20%; IkB signaling: inconclusive; p53ts 39C kill: -19%; Peg3 imprint: -10%[10.9 µM]

Results for O=C(Cn1ccc2cc(S(=O)(=O)N3CCCCC3)ccc21)NCCc1ccccc1Cl ?
p53ts 32C kill: 6%; IkB signaling: -1%; p53ts 39C kill: -2%; Peg3 imprint: -6%[10.9 µM]

Results for Cc1ccc(NC(=O)Cn2cnc3c(oc4ccccc43)c2=O)cc1Cl ?
p53ts 32C kill: -11%; IkB signaling: inconclusive; p53ts 39C kill: -9%; Peg3 imprint: -12%[10.9 µM]

Results for COc1cc(CN(C(=O)COc2ccc(Br)cc2)c2ccccn2)cc(OC)c1OC ?
p53ts 32C kill: -11%; IkB signaling: inconclusive; p53ts 39C kill: -3%; Peg3 imprint: -9%[10.9 µM]

Results for CCOC(=O)c1ccc(N2C(=O)c3n[nH]c(-c4cccs4)c3C2c2ccc(C(C)C)cc2)cc1 (stereo unspecified) ?
p53ts 32C kill: inconclusive; IkB signaling: inconclusive; p53ts 39C kill: 10µM*; Peg3 imprint: -13%[10.9 µM]

What do the screens show for `Cc1ccc2nc(-c3ccc(Cl)c(NC(=O)COc4cccc(C)c4C)c3)oc2c1`?
p53ts 32C kill: -18%; IkB signaling: -1%; p53ts 39C kill: 13%; Peg3 imprint: -5%[10.9 µM]

Results for O=C(Nc1ccc(NC(=O)C2CC2)nc1)c1ccccn1 ?
p53ts 32C kill: 13µM*; IkB signaling: inconclusive; p53ts 39C kill: 6.3µM*; Peg3 imprint: -88%

Results for Cc1cccc(C)c1Nc1nc2ccccc2o1 ?
p53ts 32C kill: 0%; IkB signaling: 2%; p53ts 39C kill: -14%; Peg3 imprint: -2%

How did O=C(Nc1ccc(NC(=O)C2CC2)nc1)c1ccncc1 do in these assays?
p53ts 32C kill: 4%; IkB signaling: -2%; p53ts 39C kill: 7%; Peg3 imprint: -18%

How did Cc1ccccc1C(=O)Nc1nnc(SCc2cc(=O)c3c(C)ccc(C)c3[nH]2)s1 do in these assays?
p53ts 32C kill: -8%; IkB signaling: inconclusive; p53ts 39C kill: -4%; Peg3 imprint: -18%[10.9 µM]

How did CCCN1CCN(CCCNC(=O)c2ccc3c(c2)sc2nc(-c4ccc(OCC)cc4)cn23)CC1 do in these assays?
p53ts 32C kill: inconclusive; IkB signaling: inconclusive; p53ts 39C kill: 13µM*; Peg3 imprint: -30%[10.9 µM]

How did CCOC(=O)Cn1c(=O)oc2cc(S(=O)(=O)N3CCC(C(=O)OCC)CC3)ccc21 do in these assays?
p53ts 32C kill: -4%; IkB signaling: 1%; p53ts 39C kill: -6%; Peg3 imprint: 4%[10.9 µM]

Results for CC(C)COc1ccc(C(=O)NCc2ccco2)cc1 ?
p53ts 32C kill: -10%; IkB signaling: 0%; p53ts 39C kill: -6%; Peg3 imprint: -21%

Results for CC1CCN(c2ccc(-c3cccc(NS(=O)(=O)c4ccc(F)cc4F)c3)nn2)CC1 ?
p53ts 32C kill: 16µM*; IkB signaling: inconclusive; p53ts 39C kill: 13µM*; Peg3 imprint: -13%[10.9 µM]
